Screening data from PubChem BioAssay.
This is one part of a sample in which hits are shown more often than they occur.
FH mod: Identification of activators of human fumarate hydratase by quantitative high-throughput screening; FH coupled MDH/diaphorase resazurin fluorescence, 15 min; Potency, µM (highest dose often 79.9 µM), actives largely listed as inhibitors; AID 1347055, 2019; 0.22% of 54,000 active; note: the screen sought activators but most active calls are inhibition curves; nearly all actives have a fitted effect of over 45% in size
NTMT1 inhibitor: NTMT1 methyltransferase inhibition; 2.5% of 59,000 active; Q9BV86; Potency, µM (highest dose often 114 µM), usual class: inhibitors; AID 1645870; NTMT1 MTase-Glo SAH luminescence, purified enzyme; note: nearly all actives have a fitted effect of over 65% in size
Target sequence (Q9BV86 whole entry, looked up): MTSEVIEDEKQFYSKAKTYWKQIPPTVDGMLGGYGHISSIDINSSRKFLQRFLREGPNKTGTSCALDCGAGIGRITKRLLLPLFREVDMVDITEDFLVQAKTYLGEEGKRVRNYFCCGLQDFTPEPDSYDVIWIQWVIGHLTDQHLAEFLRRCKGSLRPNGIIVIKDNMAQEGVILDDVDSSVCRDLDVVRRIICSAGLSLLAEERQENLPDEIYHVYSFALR
GALC G270D act: enhancers of human galactocerebrosidase G270D mutant activity in cells. 145M-Twi-hGALC-G270D cells (Twitcher mouse brain line with human GALC G270D), HMU-beta-Gal fluorescence, 48 h. Potency, µM (titrated, usually from 57.5 µM), actives largely listed as activators. 0.1% of 45,000 active. AID 1159614; note: nearly all actives have a fitted effect of over 65% in size
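Live 145M-Twi cells (Twitcher mouse brain-derived, GALC-null) stably expressing human GALC-G270D, with a wild-type GALC line, were compound-treated. Residual GALC activity was then read as fluorescence from 0.1 mM final HMU-β-gal at pH 5.2; higher signal means activation.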
Large screens that a line does not name were inactive; ! = a repeat was not active. Calls come from the whole dose curve; as a rule, active = well fitted curve in the direction sought with a large enough effect; inconclusive = small, poorly fitted or top-dose-only effect, or another doubt; inactive = no such curve, though single readings can be large; an effect the other way counts as inactive or inconclusive.

COC1CC(=O)C23C(=O)NC(CC(C)C)C2C(C)=C(C)C(OO)C3/C=C(\C)CCC(O)C1O (stereo not given)	none (no result: GALC G270D act)
NCCc1c[nH]c2ccccc12	none (no result: NTMT1 inhibitor, GALC G270D act)
OCCCCC#Cc1cncc(OC[C@@H]2CCN2)c1	none (no result: GALC G270D act)
O=P1(N(CCCl)CCCl)NCCCO1 (stereo not given)	NTMT1 inhibitor 35µM!
O=C(O)C(=O)c1cn(Cc2ccccc2)c2ccc(-c3ccc(OC(F)(F)F)cc3)cc12	NTMT1 inhibitor 40µM! (no result: GALC G270D act)
NCCc1cc(O)c(O)cc1O	NTMT1 inhibitor 28µM
Cc1[nH]nc2ccc(-c3cncc(OC[C@@H](N)Cc4c[nH]c5ccccc45)c3)cc12	NTMT1 inhibitor 40µM! (no result: GALC G270D act)
CO/C1=C/C(C)=C\[C@@H](C)[C@@H](O)[C@@H](C)C/C(C)=C\C=C/[C@H](OC)[C@@H]([C@@H](C)[C@@H](O)[C@H](C)[C@@]2(O)C[C@@H](O)[C@H](C)[C@@H](C(C)C)O2)OC1=O	none (no result: FH mod, GALC G270D act)
CCOC(=O)CC(SP(=S)(OC)OC)C(=O)OCC (stereo not given)	NTMT1 inhibitor 32µM!
NC(=O)CI	FH mod 25µM (no result: NTMT1 inhibitor, GALC G270D act)
